Measurements reported in the supplement of paper PMC10849652.
The full data set covers some 8,800 targets. This sample favours those with a hit. About 0.5% of all pairs of compound and target were hits. Values without a mark were called inactive.

Assays:
Test in all cases: log2 fold change, soluble protein after heating vs DMSO (PISA); higher = thermal stabilisation; K562 lysate, 10 uM; active = over 0.2 and 3.5 SD of the protein, either way, in both replicates (recomputed)
[1] = compound: NCC(=O)Nc1ccc(-n2nc(C(F)(F)F)cc2-c2ccc3c(ccc4ccccc43)c2)cc1
How it was run: (§1)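 The values are log-two fold changes in thermal stability compared with solvent controls and come from duplicates. They were obtained by TMTpro 16plex LC-MS/MS, with channel sums equalised, on the supernatant after 21,000xg for 90 min. That supernatant came from crude K562 extract at 1 mg/mL protein treated with 10 μM compound for 30 min, heated for 3 min across 48°C-58°C, pooled and brought to 0.5% NP-40 at 4°C.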

[2] = compound: O=C(CCCCCCC(=O)Nc1ccccc1)NO [vorinostat]
How it was run: as §1

[3] = compound: O=C(O)c1ccc2c(c1)nc(Nc1cccc(Cl)c1)c1ccncc12 [silmitasertib]
How it was run: as §1

[4] = compound: O=C1NC(=O)C(c2cnc3ccccn23)=C1c1cn2c3c(cc(F)cc13)CN(C(=O)N1CCCCC1)CC2
How it was run: as §1

[5] = compound: c1cn2cc(-c3ccc4cn[nH]c4c3)nc(Nc3ccc(N4CCOCC4)cc3)c2n1 [entospletinib]
How it was run: as §1

UniProt Q8NC44, sequence (Q8NC44 whole entry, looked up): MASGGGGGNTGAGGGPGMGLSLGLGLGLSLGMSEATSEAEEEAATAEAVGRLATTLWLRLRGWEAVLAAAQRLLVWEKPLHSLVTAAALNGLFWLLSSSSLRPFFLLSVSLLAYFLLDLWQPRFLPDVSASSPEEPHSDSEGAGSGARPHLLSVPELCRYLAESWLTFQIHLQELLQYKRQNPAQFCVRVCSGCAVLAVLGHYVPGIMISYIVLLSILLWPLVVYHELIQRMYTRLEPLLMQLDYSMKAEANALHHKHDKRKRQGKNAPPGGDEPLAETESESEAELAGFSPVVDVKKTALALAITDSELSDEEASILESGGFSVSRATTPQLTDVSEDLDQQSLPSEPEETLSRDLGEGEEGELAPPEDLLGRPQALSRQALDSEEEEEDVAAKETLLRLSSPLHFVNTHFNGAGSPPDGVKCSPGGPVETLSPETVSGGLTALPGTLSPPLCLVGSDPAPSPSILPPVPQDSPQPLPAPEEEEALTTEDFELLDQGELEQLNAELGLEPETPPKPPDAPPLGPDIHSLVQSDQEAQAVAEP
UniProt Q5HYI8, sequence (Q5HYI8 whole entry, looked up): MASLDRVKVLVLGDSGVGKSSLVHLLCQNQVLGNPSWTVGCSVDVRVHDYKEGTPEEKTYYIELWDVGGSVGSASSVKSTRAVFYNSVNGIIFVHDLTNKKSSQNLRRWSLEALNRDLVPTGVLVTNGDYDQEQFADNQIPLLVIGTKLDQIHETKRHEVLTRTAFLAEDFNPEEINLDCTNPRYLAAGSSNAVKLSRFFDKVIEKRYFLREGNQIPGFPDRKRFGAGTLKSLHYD
UniProt P31040, sequence (P31040 whole entry, looked up): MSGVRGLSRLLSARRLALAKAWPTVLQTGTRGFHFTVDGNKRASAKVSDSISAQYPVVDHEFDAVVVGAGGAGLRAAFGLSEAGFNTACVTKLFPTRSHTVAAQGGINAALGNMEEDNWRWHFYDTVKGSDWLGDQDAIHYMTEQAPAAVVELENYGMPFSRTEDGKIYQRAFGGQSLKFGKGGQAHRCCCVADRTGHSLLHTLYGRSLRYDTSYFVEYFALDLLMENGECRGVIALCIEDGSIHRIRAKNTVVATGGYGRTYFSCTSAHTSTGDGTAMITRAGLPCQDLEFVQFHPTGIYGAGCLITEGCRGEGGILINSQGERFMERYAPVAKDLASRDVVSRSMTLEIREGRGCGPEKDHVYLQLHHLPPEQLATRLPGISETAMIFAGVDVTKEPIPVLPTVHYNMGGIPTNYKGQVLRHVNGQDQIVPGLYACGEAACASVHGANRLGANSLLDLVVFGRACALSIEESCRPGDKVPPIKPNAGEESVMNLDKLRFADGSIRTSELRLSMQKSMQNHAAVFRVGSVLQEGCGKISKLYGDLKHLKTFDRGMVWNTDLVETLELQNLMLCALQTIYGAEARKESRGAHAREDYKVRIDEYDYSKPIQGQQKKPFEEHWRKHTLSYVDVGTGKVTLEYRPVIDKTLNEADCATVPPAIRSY
UniProt O75880, sequence (O75880 whole entry, looked up): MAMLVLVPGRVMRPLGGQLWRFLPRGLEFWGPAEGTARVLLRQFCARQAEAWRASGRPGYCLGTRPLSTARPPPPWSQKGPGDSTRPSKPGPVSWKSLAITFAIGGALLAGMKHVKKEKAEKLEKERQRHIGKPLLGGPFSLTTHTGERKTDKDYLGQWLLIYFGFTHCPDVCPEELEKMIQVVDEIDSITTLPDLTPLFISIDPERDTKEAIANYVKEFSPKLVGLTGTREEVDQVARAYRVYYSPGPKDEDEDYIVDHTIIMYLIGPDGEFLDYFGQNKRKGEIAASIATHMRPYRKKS
UniProt Q8WZA2, sequence (Q8WZA2 whole entry, looked up): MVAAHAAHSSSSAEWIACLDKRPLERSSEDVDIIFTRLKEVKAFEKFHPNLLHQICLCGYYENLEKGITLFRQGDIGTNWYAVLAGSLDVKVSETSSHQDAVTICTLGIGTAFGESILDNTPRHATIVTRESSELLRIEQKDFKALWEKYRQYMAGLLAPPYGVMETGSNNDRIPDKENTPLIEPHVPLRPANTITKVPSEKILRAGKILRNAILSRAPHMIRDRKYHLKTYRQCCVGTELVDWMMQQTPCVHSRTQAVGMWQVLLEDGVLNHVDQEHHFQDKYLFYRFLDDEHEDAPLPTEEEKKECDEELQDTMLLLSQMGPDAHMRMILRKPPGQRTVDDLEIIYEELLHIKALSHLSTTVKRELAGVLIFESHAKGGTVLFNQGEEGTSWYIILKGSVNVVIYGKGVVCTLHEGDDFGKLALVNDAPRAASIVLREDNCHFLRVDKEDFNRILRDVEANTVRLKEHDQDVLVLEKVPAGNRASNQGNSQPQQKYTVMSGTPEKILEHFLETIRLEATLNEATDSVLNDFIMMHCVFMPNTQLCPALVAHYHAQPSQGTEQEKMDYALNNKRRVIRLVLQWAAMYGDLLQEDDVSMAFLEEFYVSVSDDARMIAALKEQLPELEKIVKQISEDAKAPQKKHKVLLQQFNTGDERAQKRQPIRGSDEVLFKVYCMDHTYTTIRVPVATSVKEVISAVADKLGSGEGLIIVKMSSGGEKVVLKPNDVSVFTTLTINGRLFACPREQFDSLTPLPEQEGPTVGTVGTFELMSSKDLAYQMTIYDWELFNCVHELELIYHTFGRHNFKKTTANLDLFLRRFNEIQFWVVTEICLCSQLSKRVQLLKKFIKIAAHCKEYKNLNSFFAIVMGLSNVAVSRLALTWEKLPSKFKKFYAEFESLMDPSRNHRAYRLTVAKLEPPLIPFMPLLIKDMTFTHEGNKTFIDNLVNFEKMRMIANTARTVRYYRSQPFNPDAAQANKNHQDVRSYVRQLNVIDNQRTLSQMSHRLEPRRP
UniProt Q99496, sequence (Q99496 whole entry, looked up): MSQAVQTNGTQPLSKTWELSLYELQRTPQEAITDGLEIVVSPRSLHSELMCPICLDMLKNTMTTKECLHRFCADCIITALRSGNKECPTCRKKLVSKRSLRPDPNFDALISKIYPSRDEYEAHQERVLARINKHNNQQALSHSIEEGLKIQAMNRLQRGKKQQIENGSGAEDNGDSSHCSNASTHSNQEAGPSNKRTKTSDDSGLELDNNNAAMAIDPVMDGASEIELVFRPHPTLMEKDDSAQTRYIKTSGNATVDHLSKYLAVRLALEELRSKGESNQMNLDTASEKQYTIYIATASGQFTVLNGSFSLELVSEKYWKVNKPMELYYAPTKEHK
UniProt Q9BWF3, sequence (Q9BWF3 whole entry, looked up): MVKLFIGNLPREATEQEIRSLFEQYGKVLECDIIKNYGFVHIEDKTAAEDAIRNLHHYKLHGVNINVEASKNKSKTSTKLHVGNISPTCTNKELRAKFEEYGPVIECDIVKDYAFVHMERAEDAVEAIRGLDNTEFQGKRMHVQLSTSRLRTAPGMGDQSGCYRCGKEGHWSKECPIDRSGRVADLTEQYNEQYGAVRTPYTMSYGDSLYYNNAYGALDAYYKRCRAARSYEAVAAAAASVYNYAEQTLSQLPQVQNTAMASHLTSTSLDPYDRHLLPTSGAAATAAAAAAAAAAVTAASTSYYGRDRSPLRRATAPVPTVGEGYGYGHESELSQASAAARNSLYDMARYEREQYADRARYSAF
UniProt Q96E14, sequence (Q96E14 whole entry, looked up): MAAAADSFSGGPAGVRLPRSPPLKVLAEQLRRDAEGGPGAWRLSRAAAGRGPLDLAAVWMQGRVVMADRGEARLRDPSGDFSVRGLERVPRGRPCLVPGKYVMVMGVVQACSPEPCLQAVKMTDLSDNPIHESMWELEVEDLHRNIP
UniProt O75150, sequence (O75150 whole entry, looked up): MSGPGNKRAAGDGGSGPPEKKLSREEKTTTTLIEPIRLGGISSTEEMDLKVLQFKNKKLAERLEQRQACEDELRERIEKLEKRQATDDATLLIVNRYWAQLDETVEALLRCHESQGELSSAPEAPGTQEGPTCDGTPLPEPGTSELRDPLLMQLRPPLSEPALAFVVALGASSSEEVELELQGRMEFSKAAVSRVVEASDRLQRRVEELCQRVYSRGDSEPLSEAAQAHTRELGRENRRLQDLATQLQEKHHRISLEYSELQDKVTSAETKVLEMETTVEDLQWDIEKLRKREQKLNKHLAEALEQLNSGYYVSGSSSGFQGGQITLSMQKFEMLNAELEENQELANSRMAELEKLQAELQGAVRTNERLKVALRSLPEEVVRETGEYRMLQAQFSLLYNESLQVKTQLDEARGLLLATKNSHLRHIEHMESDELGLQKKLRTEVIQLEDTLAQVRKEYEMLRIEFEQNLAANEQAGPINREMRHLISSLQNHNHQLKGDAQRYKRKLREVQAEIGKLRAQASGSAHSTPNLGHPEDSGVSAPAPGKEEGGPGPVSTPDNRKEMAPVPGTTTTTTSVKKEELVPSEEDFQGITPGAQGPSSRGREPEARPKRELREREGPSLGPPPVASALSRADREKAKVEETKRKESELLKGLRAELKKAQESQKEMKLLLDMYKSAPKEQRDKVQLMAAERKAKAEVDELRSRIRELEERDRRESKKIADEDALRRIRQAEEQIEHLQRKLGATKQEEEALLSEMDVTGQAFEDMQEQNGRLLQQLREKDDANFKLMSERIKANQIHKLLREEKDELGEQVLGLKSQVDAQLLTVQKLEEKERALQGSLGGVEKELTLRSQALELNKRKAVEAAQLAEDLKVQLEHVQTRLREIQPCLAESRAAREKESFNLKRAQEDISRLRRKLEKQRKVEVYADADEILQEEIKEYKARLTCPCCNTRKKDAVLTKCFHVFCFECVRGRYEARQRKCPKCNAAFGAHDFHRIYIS
UniProt P35250, sequence (P35250 whole entry, looked up): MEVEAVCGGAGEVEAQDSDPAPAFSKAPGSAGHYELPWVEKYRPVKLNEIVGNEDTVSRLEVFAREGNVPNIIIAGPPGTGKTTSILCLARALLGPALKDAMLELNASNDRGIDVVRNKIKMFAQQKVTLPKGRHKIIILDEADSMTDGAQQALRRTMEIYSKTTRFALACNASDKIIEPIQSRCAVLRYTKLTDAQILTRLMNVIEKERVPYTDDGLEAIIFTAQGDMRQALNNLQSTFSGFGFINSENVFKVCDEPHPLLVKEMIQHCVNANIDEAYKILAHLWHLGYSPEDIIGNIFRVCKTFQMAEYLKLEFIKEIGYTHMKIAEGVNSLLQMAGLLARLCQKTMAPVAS

| Target | log2 fold change [1] | log2 fold change [2] | log2 fold change [3] | log2 fold change [4] | log2 fold change [5] |
| --- | --- | --- | --- | --- | --- |
| RAD54L2 (UniProt Q9Y4B4) | 0.119 | -0.487 (active) | 0.04 | 0.01 | 0.014 |
| RPS9 (UniProt P46781) | -0.03 | 0.125 | 0.042 | 0.002 | 0.004 |
| RBM5 (UniProt P52756) | 0.036 | -0.427 (active) | 0.072 | -0.056 | 0.023 |
| RNF40 (UniProt O75150) | 0.015 | -0.237 (active) | 0.032 | -0.007 | -0.022 |
| RFC3 (UniProt P40938) | -0.01 | -0.365 (active) | 0.035 | 0.006 | 0.018 |
| RAB3IL1 (UniProt E9PK89) | 0.016 | -0.614 (active) | 0.011 | 0.079 | -0.158 |
| RAF1 isoform 2 (UniProt P04049) | 0.126 | -0.304 (active) | 0.024 | 0.068 | -0.015 |
| RPL28 (UniProt P46779) | 0.012 | 0.033 | 0.008 | 0.043 | 0.007 |
| SDHA (UniProt P31040) | 0.007 | 0.058 | -0.014 | -0.028 | -0.006 |
| RETREG2 (UniProt Q8NC44) | -0.058 | 0.023 | 0.015 | -0.007 | -0.004 |
| RINT1 (UniProt Q6NUQ1) | 0.078 | -0.321 (active) | 0.038 | 0.034 | -0.089 |
| RBM23 isoform 2 (UniProt Q86U06) | 0.121 | -0.334 | -0.019 | -0.113 | 0.037 |
| SCO2 (UniProt O43819) | -0.024 | 0.063 | -0.079 | 0.017 | 0.053 |
| QRSL1 (UniProt Q9H0R6) | 0.066 | -0.308 (active) | 0.051 | 0.028 | 0.019 |
| RECQL4 (UniProt O94761) | -0.003 | -0.044 | 0.019 | 0.022 | -0.023 |
| SCO1 (UniProt O75880) | 0.022 | 0.149 | -0.067 | -0.052 | 0 |
| RHOA (UniProt P61586) | 0.03 | 0.064 | -0.009 | 0 | 0.022 |
| SAR1A (UniProt Q9NR31) | 0.004 | 0.056 | -0.077 | -0.039 | -0.089 |
| RAPGEF4 (UniProt Q8WZA2) | 0.219 | 0.143 | -0.09 | 0.353 | 0.014 |
| RNF181 (UniProt Q9P0P0) | -0.014 | 0.101 | -0.019 | -0.023 | -0.24 (active) |
| RALA (UniProt P11233) | 0.031 | 0.129 | -0.062 | 0 | -0.006 |
| RABGGTB (UniProt P53611) | -0.058 | -0.286 (active) | 0.006 | -0.005 | -0.044 |
| SESN2 (UniProt P58004) | 0.006 | -0.367 (active) | 0.066 | 0.022 | 0.073 |
| RTN4IP1 (UniProt Q8WWV3) | -0.1 | -0.338 (active) | 0.165 | 0.054 | -0.01 |
| RAD51C (UniProt O43502) | 0.023 | -0.386 (active) | -0.003 | -0.015 | 0.065 |
| RNF2 (UniProt Q99496) | -0.015 | -0.037 | 0.021 | 0.008 | -0.033 |
| RPL37A (UniProt P61513) | 0.028 | 0.08 | -0.021 | 0.093 | -0.005 |

| Target | log2 fold change [1] | log2 fold change [2] | log2 fold change [3] | log2 fold change [4] | log2 fold change [5] |
| --- | --- | --- | --- | --- | --- |
| RAP1B (UniProt F5GZG1) | -0.051 | -0.054 | -0.004 | -0.099 | -0.026 |
| RAB27A (UniProt P51159) | -0.033 | -0.08 | 0.066 | -0.009 | 0.023 |
| SEMA4G isoform 2 (UniProt Q9NTN9) | 0.078 | -0.513 (active) | 0.172 | 0.103 | -0.09 |
| RBM4 (UniProt Q9BWF3) | -0.04 | -0.172 | 0.035 | -0.097 | 0.001 |
| RRM1 (UniProt P23921) | 0.011 | -0.227 (active) | 0.027 | -0.003 | -0.013 |
| RPTOR (UniProt Q8N122) | 0.002 | -0.337 (active) | 0.048 | 0.012 | -0.01 |
| SAMD4A (UniProt Q9UPU9) | -0.038 | -0.647 (active) | 0.027 | 0.014 | -0.053 |
| RABL3 (UniProt Q5HYI8) | 0.031 | -0.126 | 0.445 | -0.039 | 0 |
| RPAP1 (UniProt Q9BWH6) | 0.006 | -0.232 (active) | 0 | 0.015 | -0.025 |
| RRAGA (UniProt Q7L523) | -0.007 | 0.099 | 0.039 | -0.015 | 0.05 |
| SBF1 isoform 4 (UniProt O95248) | 0.013 | -0.377 (active) | -0.046 | 0.056 | 0.005 |
| RPLP0P6 (UniProt Q8NHW5) | 0.009 | 0.123 | 0.004 | -0.003 | 0.017 |
| RPL31 (UniProt P62899) | 0.003 | 0.126 | 0.007 | 0.06 | 0.021 |
| RALGAPB (UniProt Q86X10) | 0.004 | -0.299 (active) | 0.017 | -0.017 | -0.029 |
| RNF168 (UniProt Q8IYW5) | 0.056 | -0.313 | 0.025 | -0.046 | 0.042 |
| RFC2 (UniProt P35250) | -0.027 | -0.506 (active) | 0.043 | -0.017 | 0.004 |
| RPN2 (UniProt P04844) | -0.007 | 0.118 | 0.008 | -0.04 | -0.009 |
| RMI2 (UniProt Q96E14) | -0.008 | -0.586 (active) | 0.092 | 0.041 | -0.01 |
| RIPK1 (UniProt Q13546) | -0.021 | -0.292 (active) | -0.037 | -0.013 | 0.011 |
| RPL8 (UniProt P62917) | -0.041 | 0.12 | 0 | 0.089 | -0.006 |
| SEC16A isoform 5 (UniProt O15027) | 0.053 | -0.281 (active) | 0.008 | -0.029 | -0.015 |
| RAB6D (UniProt Q53S08) | -0.012 | 0.151 | -0.02 | -0.011 | -0.01 |
| RAB3IL1 (UniProt Q8TBN0) | -0.006 | -0.268 (active) | 0.025 | 0.07 | 0.015 |
| RABEPK (UniProt Q7Z6M1) | 0.008 | -0.441 (active) | 0.032 | 0.014 | 0.009 |
| RAB8B (UniProt Q92930) | -0.022 | 0.135 | -0.025 | 0 | -0.021 |
| RAP1GAP isoform 4 (UniProt P47736) | -0.058 | -0.419 (active) | -0.035 | 0.022 | -0.012 |
